# Bioassay records: PubChem, National Center for Advancing Translational Sciences (NCATS)
# Nrf2 activator: activates Nrf2 signaling; AREc32 ARE-luciferase reporter (MCF7-derived line), luminescence, 24 h; AID 624171; Potency, µM (series often up to 46.1 µM), without a hit: at the highest dose activation, hits mostly activators; 410,000 tested, 0.31% active; also: % of control where 0% means no effect; nearly all actives have a fitted effect of over 65% in size
#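 For detection, Steady-Glo was added and plates sat 30 min at RT; before that, AREc32_Fluc cells grown overnight in OPTI-MEM/5% FBS had been treated with 23 nL compound for 24 hr at 37 deg C.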
# TrxR1 substrate: rat thioredoxin reductase 1 substrate activity; purified TrxR1 substrate turnover, NADPH consumption readout; Potency, µM (highest dose often 114 µM), inactives show at the top dose activity change, negative = substrate turnover; 390,000 tested, 0.01% active; AID 588456; also: % is scaled to controls: 0 for no effect and ±100 for the full control effect; nearly all actives have a fitted effect of over 50% in size
# Target sequence (O89049 whole entry, looked up): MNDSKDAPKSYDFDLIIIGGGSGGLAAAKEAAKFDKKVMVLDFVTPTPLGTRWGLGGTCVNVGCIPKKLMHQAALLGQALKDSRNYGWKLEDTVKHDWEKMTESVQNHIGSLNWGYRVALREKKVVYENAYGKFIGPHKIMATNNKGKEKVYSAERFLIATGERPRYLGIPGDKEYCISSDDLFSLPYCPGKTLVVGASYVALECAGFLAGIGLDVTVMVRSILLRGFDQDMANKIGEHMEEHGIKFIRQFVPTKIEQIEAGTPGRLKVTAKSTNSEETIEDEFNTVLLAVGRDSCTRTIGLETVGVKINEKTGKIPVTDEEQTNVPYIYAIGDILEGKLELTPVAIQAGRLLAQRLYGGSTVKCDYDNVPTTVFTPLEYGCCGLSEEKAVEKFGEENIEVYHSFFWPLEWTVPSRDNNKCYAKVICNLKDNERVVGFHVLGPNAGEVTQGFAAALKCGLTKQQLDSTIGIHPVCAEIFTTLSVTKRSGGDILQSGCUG
#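 Rat TrxR1, dispensed at 90 nM, was prereduced with 400 uM NADPH (final) for 5 min at ~22 deg C, then incubated with compound 15 min before 400 uM selenite. A first-read NADPH fluorescence drop versus no-compound background flagged substrates.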
# A549 tox: kills or reduces viability of A549 cells in Nrf2 counter-screen; A549 ARE-Fluc cells, CellTiter-Fluor viability, 18-24 h; Potency, µM (top dose mostly 46 µM), for the others: at the highest dose activity change, negative = cytotoxicity, hits mostly inhibitors; 390,000 tested, 0.16% active; AID 504648; also: % is scaled to controls: 0 for no effect and ±100 for the full control effect
#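 A549 ARE_Fluc cells in 5% FBS OPTI-MEM were exposed to compounds in concentration-response for 18-24 h at 37 deg C. Viability was read by CellTiter-Fluor fluorescence (Ex 405/Em 525) after 30 min, before the luciferase read.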
# GALK inhibitor: blocks human galactokinase activity; 270,000 tested, 0.007% active; AID 1868; Potency, µM (top dose mostly 57.5 µM), for inactives: at the highest dose activity change, negative = inhibition, usual class: inhibitors; Purified GALK, Kinase-Glo residual ATP luminescence; P51570; also: % is scaled to controls: 0 for no effect and ±100 for the full control effect
#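 5 nM enzyme, 35 uM ATP, 100 uM galactose, 20 mM HEPES pH8.0, 5 mM MgCl2; 1 h RT; residual ATP by Kinase-Glo Plus luminescence, qHTS format.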
# Nrf2 inh: blocks Nrf2 signaling; Potency, µM (series often up to 46 µM), for the others: at the highest dose activity change, negative = inhibition, hits mostly inhibitors; 360,000 tested, 2.1% active; A549 ARE-Fluc reporter, luciferase luminescence, 18-24 h; also: % is scaled to controls: 0 for no effect and ±100 for the full control effect; nearly all actives have a fitted effect of over 60% in size
#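 A549 ARE_Fluc cells (5000/well, 5% FBS OPTI-MEM) pre-incubated 2 h, then treated with compounds 18-24 h at 37C/5% CO2 in concentration-response. CellTiter-Fluor viability read first; BugLite luciferase luminescence after 15 min at room temperature gives Nrf2 activity.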
# rTrxR1 inhibitor: rat TrxR1 inhibition. recombinant rTrxR1, NADPH fluorescence consumption, selenite substrate. Potency, µM (highest dose often 114 µM), inactives show top-dose activity change, negative = inhibition, hits mostly inhibitors. 390,000 tested, 1% active. AID 588453; also: % is scaled to controls: 0 for no effect and ±100 for the full control effect; nearly all actives have a fitted effect of over 65% in size
#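 Rat TrxR1 (90 nM in the dispensed reagent) was pre-reduced with 400 uM NADPH for 5 min at room temperature, then incubated with compound for 15 min. After 400 uM selenite was added, NADPH fluorescence (Ex 340/Em 450 nm) was followed for 8 min.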
# * hit, by the source's call; ? = inconclusive; nt = no result shown; ! = not active in a repeat; [ ] = dose if it differs, or a comment. Compounds with a hit are over-represented: about 3% of the library has one in this group of screens. Calls follow the shape of the dose curve; as a rule, active = well fitted curve in the direction sought with a large enough effect; inconclusive = small, poorly fitted or top-dose-only effect, or another doubt; inactive = no such curve, though single readings can be large; an effect the other way counts as inactive or inconclusive. Potency is read from the fitted curve at half-maximal effect.
SMILES,Nrf2 activator,TrxR1 substrate,A549 tox,GALK inhibitor,Nrf2 inh,rTrxR1 inhibitor
CCN(CC)C(=O)c1c(-c2ccccc2)c(-c2ccccc2)nn(CC)c1=O,0%,-3%,1%,nt,23%,7%
CCOc1ccc2[nH]c(=O)c(CN(Cc3ccco3)Cc3nnnn3Cc3ccccc3)cc2c1,21%,23%,-6%,0%,12%,14µM*
CCN1C(=O)[C@H]2[C@@H](c3ccc(-c4ccc(F)cc4)c(OC)c3)N[C@@](C)(C(=O)OC)[C@H]2C1=O,-1%,1%,-11%,nt,-10%,79µM*
Cn1c(/C(C#N)=C(\O)c2cc(Cl)sc2Cl)nc2ccccc21,1.4µM*,-2%,3%,-5%,2%,16%
COc1ccccc1C(=O)N(Cc1nc(-c2ccc(Cl)cc2)no1)C(C)C,0%,-9%[57.1 µM],-11%,4%,21µM*,3%[57.1 µM]
N#Cc1c(N)nc(SCC(=O)OCc2ccccc2)c(C#N)c1-c1ccco1,8%,15%,10%,1%,-10%,-7%
N#Cc1c(N)nc(SCc2ccccc2)c(C#N)c1-c1ccco1,3%,19%,?,-1%,12µM*,?
CCN(CC)S(=O)(=O)c1ccc(C(=O)Nc2ccc(Cc3ccncc3)cc2)cc1,1%,-8%,0%,2%,21µM*,12%
Cc1ccc(-c2csc(NC(=O)/C=C/c3ccco3)c2C(=O)O)cc1,12%,-6%,-13%,2%,?,35µM*
Cc1cccc(-c2noc(-c3ccccc3NC(=O)C3CC(=O)N(c4ccccc4C)C3)n2)c1 (centres undefined),10%,14%,2%,nt,2%,27%
Cc1[nH]c2ccccc2c1C(c1ccccn1)N1CCC(C(N)=O)CC1 (centres undefined),?,5%,0%,2%,8%,1.6µM*
CS(=O)(=O)c1nc(S(=O)(=O)c2ccc(Cl)cc2)c(N2CCC(C(N)=O)CC2)s1,?,-11%,-10%,4%,-49%,32µM*
Cc1cc(-c2nc3ncccc3o2)ccc1NC(=O)c1ccc(Br)cc1,0%,20%,2%,nt,1%,19%
Cc1nn(C)c(Cl)c1S(=O)(=O)N1CCC(CO)(CCc2ccccc2)CC1,0%,8%[57.1 µM],-10%,-1%,21µM*,6%[57.1 µM]
COc1ccc(NC(=O)c2cc3n(n2)C(C(F)(F)F)CC(c2ccc4c(c2)OCO4)N3)cc1OC (centres undefined),0%,4%,-26%,2%,23µM*,4%
Cc1ccc(S(=O)(=O)c2nc(NN(C)C)sc2Cl)cc1,0%,11%[57.1 µM],-18%,1%,23µM*,36%[57.1 µM]
O=C(CN1CCN(S(=O)(=O)c2ccc(Cl)cc2)CC1)c1ccc(O)c(O)c1,0%,-9%,10%,1%,7%,25µM*
CCC(C(=O)NCCC(C)C)n1ccc2cc(S(=O)(=O)N3CCCCC3)ccc21 (centres undefined),0%,-12%,-19%,-6%,13µM*,-14%
N#Cc1ccccc1NC(=S)NC(=O)c1cccs1,16µM*,-7%,2%,12%,1%,2.2µM*
Cc1sc(NC(=O)c2ccco2)c(C(c2cccnc2)N2CCN(c3ccc(F)cc3)CC2)c1C (centres undefined),-1%,-1%[57.1 µM],-12%,-2%,15µM*,50%
CC1=CN2C(=N)/C(=C/c3ccco3)C(=O)N=C2S1,25%,-11%,0%,4%,?,-11%
CCN(CC(=O)Nc1c(F)cccc1F)C(=O)CCC(=O)c1ccc(C)cc1,0%,2%,0%,nt,13%,1%
Nc1ncnc(Sc2ncccn2)c1[N+](=O)[O-],-2%,-1%,-16%,2%,?,1.4µM*
CC1(C)CC(=O)C2=C(C1)N(c1ccccc1)C(N)=C(C#N)C2c1ccccc1 (centres undefined),-1%,1%[57.1 µM],-3%,-6%,3%,-24%[57.1 µM]
COc1ccc(NC(=O)C2CCN(c3ccc(Sc4ccc(C)cc4)nn3)CC2)cc1,0%,-1%,-5%,nt,6%,3%
SMILES,Nrf2 activator,TrxR1 substrate,A549 tox,GALK inhibitor,Nrf2 inh,rTrxR1 inhibitor
Clc1ccc(C=NNc2ccccn2)c(Cl)c1,?,13%[57.1 µM],2%,nt,?,14%[11.4 µM]
COc1cc(NS(=O)(=O)c2ccc([N+](=O)[O-])cc2)c2ncccc2c1,nt,nt,-19%,nt,?,nt
O=C(COc1ccccc1Cl)Nc1ccc(OCc2cc(=O)n3ccsc3n2)cc1,-1%,-1%,1%,nt,-2%,9%
Cc1ccc(C)c(Nc2nc3nonc3nc2Nc2cccc(C)c2C)c1,1%,-9%,?,nt,5.8µM*,-1%
C1=C(CCNc2ncnc3c2[nH]c2ccccc23)CCCC1,0%,-3%[11.4 µM],-3%,-1%,5.2µM*,-7%[11.4 µM]
COC(=O)c1cc2oc(C)cc2n1Cc1ccccc1Cl,1%,86%,0%,nt,?,84%
O=S(=O)(Nc1ccc(C(F)(F)F)cc1)c1ccc2c(c1)OCCO2,0%,-3%,0%,nt,?,36%
CCOc1ccccc1CNC(=O)CCCn1c(=O)c2cccn2c2cccnc21,0%,1%,5%,nt,?,-17%
CN(C)/C=N/C1=C(C#N)C(c2cccs2)c2ccc3ccccc3c2O1 (centres undefined),8.9µM*,0%[57.1 µM],?,-1%,?,10%[57.1 µM]
Cc1ccc(O)c(NC(=O)CCS(=O)(=O)c2nc(-c3cccs3)cc(C(F)(F)F)n2)c1,-6%,-3%,-1%,nt,-1%[9.27 µM],20µM*
O=C(Nc1cccc(C(F)(F)F)c1)C1CCN(c2nnc(-n3cccc3)s2)CC1,5%,2%[57.1 µM],-9%,nt,nt,35%[57.1 µM]
Cc1cc(C)nc(SCCC(=O)Nc2ccccc2Cl)n1,0%,8%[57.1 µM],0%,3%,12µM*,26%[57.1 µM]
O=C(CCl)NCCCCCCCCCNC(=O)CCl,11µM*,4%,?,2%,-13%,-14%
CC(=O)Nc1cc2nn(-c3ccccc3)nc2cc1C,0%,65%,-6%,1%,?,4%
Cc1ccc(C(=O)Nc2ncccc2C)o1,0%,-9%,0%,nt,15%,-15%
Cc1nc(C)c(-c2ccc(SCC(=O)Nc3ccc(F)cc3F)nn2)s1,-1%,-8%,-25%,5%,21µM*,-12%
CCOc1cc(CNS(=O)(=O)c2ccc3c(c2)C(C)(C)C(=O)N3)cc(OCC)c1OCC,0%,-2%,-10%,nt,6%,14%
COc1ccc(C2=Nc3ccccc3OC2)cc1,11µM*,1%,-5%,0%,?,?
